Reference: PubChem BioAssay (NCATS)
Records with an inconclusive call do not appear. Calls of active or inactive are those of the source. Calls come from the whole dose curve; as a rule, active = well fitted inhibition curve with a large enough effect; inconclusive = small, poorly fitted or top-dose-only effect; inactive = flat fitted curve, though single readings scatter.

Legend:
CRL-7250 = normal cell line; assay: Cytotoxic Profiling of Annotated Libraries Using Quantitative High-Throughput Screening (AID 1296008); settings: Five cell lines viability, CellTiter-Glo ATP luminescence, 48-72 h; max response: active compounds read low; note: potency is the fitted concentration of half-maximal effect; for max response: % is set by controls: 0 for no effect and ±100 for the full control effect
Outline: (§1)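 Cytotoxicity was measured as CellTiter-Glo ATP luminescence, read after 10 min at room temperature. Compound treatment of the cells lasted 48 or 72 hr at 37 degrees Celsius in a qHTS format.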

HEK293 = assay: as above; settings: Five cell lines viability, CellTiter-Glo ATP luminescence, 48-72 h; max response: active compounds read low
Outline: as §1

HaCat [1] = assay: as above; settings: Five cell lines viability, CellTiter-Glo ATP luminescence, 48-72 h; max response: active compounds read low
Outline: as §1

NIH3T3 = assay: as above; settings: Five cell lines viability, CellTiter-Glo ATP luminescence, 48-72 h; max response: active compounds read low
Outline: as §1

HACAT [2] = assay: qHTS assay to identify novel small-molecules to repurpose for Merkel cell carcinoma treatment (AID 1296009); settings: MCC and control cell lines, CellTiter-Glo viability, 72 h; at 44.8 µM (top of the series) unless noted
Outline: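 72 hr, 37 degree celsius; NPC 8-pt / MIPE 11-pt dose response; compound pinned in DMSO; CellTiter-Glo, 10 min RT, luminescence; normalized to no-cell and DMSO controls.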
Note: nearly all actives have a fitted effect of over 60% in size.

C1=C/COCc2cc(ccc2OCCN2CCCC2)Nc2nccc(n2)-c2cccc(c2)COC/1
active: Potency (CRL-7250) 6.51 µM | Potency (HEK293) 2.06 µM | Potency (HaCat [1]) 5.8 µM | Potency (NIH3T3) 4.11 µM

Cc1cc(-c2ncc(-c3cccnc3)cc2/C=C/c2ccccc2)cnc1-c1cccnc1
inactive: outcome (CRL-7250) | outcome (HaCat [1]) | max response (NIH3T3) 3.84% | outcome (HACAT [2])
active: Potency (HEK293) 2.59 µM

C=CC(=O)Nc1cccc(Nc2nc(Nc3ccc(NC4CN(CCF)C4)cc3OC)ncc2C(F)(F)F)c1
active: Potency (CRL-7250) 7.31 µM | Potency (HEK293) 8.2 µM | Potency (HaCat [1]) 3.66 µM | Potency (NIH3T3) 13 µM

O=c1cc(NCCCN[C@@H]2CCOc3c(Br)cc(Br)cc32)[nH]c2ccsc12
active: Potency (HEK293) 5.8 µM
inactive: max response (CRL-7250) 1.96% | max response (HaCat [1]) -8.13% | max response (NIH3T3) 2.02%

C=C1C(=O)O[C@@H]2C3C(=C(C)[C@@H](O)[C@@H](OC(=O)/C(=C/C)COC(C)=O)[C@@H]12)C(=O)[C@H]1O[C@@]31C (some centres not stated)
active: Potency (CRL-7250) 6.32 µM | Potency (HEK293) 1 µM | Potency (HaCat [1]) 3.17 µM | Potency (NIH3T3) 2.24 µM

COC(=O)N1CCC(n2ncc3c(N4CCOCC4)nc(-c4ccc(NC(=O)NC5CC5)cc4)nc32)CC1
active: Potency (CRL-7250) 0.259 µM | Potency (HEK293) 0.291 µM | Potency (HaCat [1]) 6.51 µM | Potency (NIH3T3) 0.651 µM

CCC(CC)C(=O)OC12C(OC(=O)C(C)C)C(C)C3(O)C(C=C(CO)CC4(O)C(=O)C(C)=CC43)C1C2(C)C (configuration not stated)
inactive: max response (CRL-7250) 0.624% | max response (HEK293) -5.82% | outcome (HaCat [1]) | outcome (NIH3T3) | outcome (HACAT [2]) inactive [at 17.4 µM]

N#Cc1ccnc(Nc2cc(C3CCN(C4COC4)CC3)cc(N3CCC(F)(F)C3)n2)c1
active: Potency (CRL-7250) 11.7 µM | Potency (HEK293) 8.31 µM | Potency (HaCat [1]) 23.4 µM | Potency (NIH3T3) 20.9 µM

CC1CC(=O)C2=C(C1)C1OC1C1(O)C2C(=O)c2cccc(O)c2C1O (configuration not stated)
inactive: max response (CRL-7250) -42.8% | max response (HEK293) -91.9% | max response (HaCat [1]) -53.4% | max response (NIH3T3) -27%

CC(C)c1cc2c(N3CCN(C4=NCC(C)(C)S4)CC3)ncnc2s1
active: Potency (CRL-7250) 3.66 µM | Potency (HEK293) 1.3 µM
inactive: outcome (HaCat [1]) | max response (NIH3T3) -29.7% | outcome (HACAT [2])

CN[C@@H]1[C@H](O[C@H]2[C@H](O[C@@H]3[C@@H](O)[C@H](O)[C@@H](N=C(N)N)[C@H](O)[C@H]3N=C(N)N)O[C@@H](C)[C@]2(O)CO)O[C@@H](CO)[C@H](O)[C@H]1O
inactive: max response (CRL-7250) 1.43% | max response (HEK293) -16.2% | max response (HaCat [1]) -0.834% | max response (NIH3T3) 3.49%

CNc1cc2[nH]c(=O)n(-c3ccc(NC(=O)NS(=O)(=O)c4ccc(Cl)s4)cc3)c(=O)c2cc1F
inactive: outcome (CRL-7250) | max response (HEK293) -0.0272% | outcome (HaCat [1]) | max response (NIH3T3) 2.24% | outcome (HACAT [2])

CC1(C(=O)Nc2ccc(F)nc2)CCCN1c1nc(Nc2cc(C3CC3)[nH]n2)c2cccn2n1 (configuration not stated)
active: Potency (CRL-7250) 8.2 µM | Potency (HEK293) 5.17 µM | Potency (HaCat [1]) 2.06 µM | Potency (NIH3T3) 4.61 µM

COc1cc(N2CCC(O)CC2)ccc1Nc1nc(Nc2ccccc2S(=O)(=O)C(C)C)c2[nH]cnc2n1
active: Potency (HEK293) 5.8 µM | Potency (HaCat [1]) 18.4 µM | Potency (NIH3T3) 7.31 µM
inactive: max response (CRL-7250) -7.74%

CC[C@@H](Nc1c(Nc2cccc(C(=O)N(C)C)c2O)c(=O)c1=O)c1cc(C(C)C)co1
inactive: max response (CRL-7250) 4.29% | max response (HEK293) -14.3% | outcome (HaCat [1]) | max response (NIH3T3) -6.94% | outcome (HACAT [2])

Cc1nc2ccc(CN(C)c3ccc(C(=O)NC(CCC(=O)O)C(=O)O)s3)cc2c(=O)[nH]1 (configuration not stated)
active: Potency (HEK293) 0.0411 µM | Potency (HaCat [1]) 0.0103 µM | Potency (NIH3T3) 0.0651 µM
inactive: outcome (CRL-7250)

CC(=O)O[C@@H]1C[C@@]23C[C@@]24CC[C@H](O[C@@H]2OC[C@H](O)[C@H](O)[C@H]2O)C(C)(C)[C@@H]4CC[C@H]3[C@]2(C)[C@@H](O)C34O[C@H](C[C@@H](C)[C@@H]3[C@@]12C)[C@@H](C(C)(C)O)O4
inactive: max response (CRL-7250) 4.08% | max response (HEK293) -6.78% | outcome (HaCat [1]) | max response (NIH3T3) 2.71% | outcome (HACAT [2])

Cc1ccccc1C(C(=O)NC1CCCCC1)N(C(=O)Cn1cnc2ccccc21)c1cccc(F)c1 (configuration not stated)
active: Potency (HEK293) 16.4 µM | Potency (HaCat [1]) 8.2 µM | Potency (NIH3T3) 18.4 µM
inactive: max response (CRL-7250) -31.4%

C=C(C)C(=O)OC1CC2(C)OC(=CC2=O)C(=C)CC2OC(=O)C(=C)C12 (configuration not stated)
active: Potency (CRL-7250) 3.21 µM | Potency (HEK293) 0.718 µM | Potency (HaCat [1]) 5.08 µM | Potency (NIH3T3) 2.86 µM
